This note sets out measurements from PubChem BioAssay AID686979 (National Center for Advancing Translational Sciences (NCATS), 2013).

In all, about 420,000 compounds went through this assay and about 50,000 (12%) were called active. Not shown: some 26% with an inconclusive outcome. Calls come from the whole dose curve; as a rule, active = well fitted inhibition curve with a large enough effect; inconclusive = small, poorly fitted or top-dose-only effect; inactive = flat fitted curve, though single readings scatter. What follows is part of a selection rich in actives, with near analogues and random picks from the rest.
% is set by controls: 0 for no effect and ±100 for the full control effect; potency is the fitted concentration of half-maximal effect.

The experiment can be described thus: qHTS for Inhibitors of human tyrosyl-DNA phosphodiesterase 1 (TDP1): qHTS in cells in presence of CPT. Note: nearly all actives have a fitted effect of over 55% in size. The note with it: chicken DT40 Tdp1-/-;hTDP1 cells + 20 nM CPT, ATP luminescence, 48 h; series mostly up to 46.2 µM; activity change, negative = growth inhibition: at the top concentration. In outline:
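Chicken DT40 Tdp1-/- cells complemented with human TDP1, 400 cells/well, exposed to compounds plus 20 nM camptothecin for at least 48 h at 37 C; viability read as ATP content by CellTiter-Glo luminescence.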
(qHTS replaces the single test concentration by a dilution series.)
As for `Cc1ccc(NC(=O)Cc2nnc(SCC(=O)Nc3nncs3)n2C)cc1`, the “activity change, negative = growth inhibition” value was 0.361% (inactive).

Regarding `CC(=O)c1cccc(OCc2cc(C(=O)NC(C)Cc3cccnc3)no2)c1` (stereo not given), the Potency was 16.4 µM (active).

Regarding `COc1cc(C(CC(=O)NCCC(C)C)N2Cc3ccccc3C2=O)cc(OC)c1OC` (stereo not given), the “activity change, negative = growth inhibition” value is -7.29% (inactive). Same read-out and setting: the figure for `Cc1ccc(N2CCN(c3ccc([N+](=O)[O-])cn3)CC2)c(C)c1` is -24.7% (inactive); for `COc1ccc2oc(=O)c(-c3cn4c(n3)sc3cc(OC)ccc34)cc2c1` it is -1.91% (inactive). For `COc1ccc(C)cc1NC(=O)NCCCCc1ccccc1`, the “activity change, negative = growth inhibition” value was -22.3% (inactive). For `COc1ncnc2c1ncn2CCCNCCN1CCOCC1`, the “activity change, negative = growth inhibition” value is 7.08% (inactive). On the same count and under the same terms, the figure for `CCOc1cc(C=NNC(=O)CCCC(=O)NN=Cc2ccc(O)c(OCC)c2)ccc1O` is 12.7% (inactive); for `CN(C)c1ccc(CN2CCOc3ccc(CN4CCC(O)(c5cccnc5)CC4)cc3C2)cc1` it is -11.9% [at 9.04 µM] (inactive).

As for `Cc1cc(C)cc(OCC(=O)Nc2nc(-c3ccc(F)cc3)ns2)c1`, the “activity change, negative = growth inhibition” value was -26.5% (inactive). For the molecule `CCCCS(=O)(=O)c1oc(-c2cccs2)nc1S(=O)(=O)c1ccccc1`, the Potency was 0.82 µM (active).

Take `COc1ccc(C2OC(=O)CC2C(=O)NC(C)C)cc1` (stereo not given): the “activity change, negative = growth inhibition” value was -2.88% (inactive).

On to `CC(CCN1CCN=C1N(C)C)c1ccccc1` (stereo not given), for which the “activity change, negative = growth inhibition” value was -1.58% (inactive).

Turning to `CCOC(=O)c1ccc(NC(=O)c2csc3c2CCCCC3)cc1`, the Potency was 25.9 µM (active). Consider `Cc1ccc(S(=O)(=O)N(Cc2nc(-c3ccc(Cl)cc3)no2)C2CCCCC2)cc1`, for which the Potency was 16.4 µM (active). For `CCCOc1ccc(N/C=C/C(=O)C(C)(C)C)cc1`, the “activity change, negative = growth inhibition” value was -14.5% (inactive). Regarding `O=C(OCC(=O)N1CCOCC1)c1ccc(N2CCOCC2)c([N+](=O)[O-])c1`, the “activity change, negative = growth inhibition” value is 17.7% (inactive).

With `CCN(CC(=O)Nc1ccc(NC(C)=O)cc1)C(=O)C1CC(=O)N(Cc2ccc(C)cc2)C1` (stereo not given), the “activity change, negative = growth inhibition” value was -13.7% (inactive). Same read-out and setting: the figure for `COCCCNC(=O)/C(C#N)=C/c1c(N2CCCCCC2)nc2ccccn2c1=O` is 3.95% (inactive); for `CCCCN1C(=O)C(CC(=O)NCc2cccs2)CC(C(=O)N2CCCCCC2)=C1C` (stereo not given) it is -24.1% (inactive).

Consider `CCCCNC(=O)C1(O)c2ccccc2NC(=O)N1c1ccc(Cl)cc1` (stereo not given), for which the “activity change, negative = growth inhibition” value is 14.6% (inactive). Consider `Cc1c(C(=O)NCc2ccccc2)cnn1-c1ccccc1`, for which the “activity change, negative = growth inhibition” value is -16.4% (inactive). For the molecule `COc1ccc(CN2C(=O)CC(Cc3ccc(C)cc3)C2=O)cc1OC` (stereo not given), the “activity change, negative = growth inhibition” value is -28.9% (inactive). Turning to `CCOc1ccc(OCc2cccc(C(=O)N(CC)CC)c2)cc1`, the Potency was 20.6 µM (active). On to `Cc1ccc(-c2cc(C(=O)NN)n[nH]2)o1`, for which the “activity change, negative = growth inhibition” value was -2.74% (inactive). Turning to `Cc1ccc(OCC(=O)Nc2ccc(OCc3cc(=O)n4c(C)csc4n3)cc2)cc1C`, the “activity change, negative = growth inhibition” value was 2.52% (inactive). On to `COc1cnc(-c2ccccn2)nc1Oc1ccc(C(C)(C)C)cc1`, for which the Potency is 3.66 µM (active). As to `O=C(CCCC(=O)N1CCN(c2cccc(Cl)c2)CC1)c1ccccc1`, the Potency is 14.6 µM (active).

Regarding `Cc1c(-c2cccc(NC(=O)C(C)(C)C)c2)nc2ncccn12`, the “activity change, negative = growth inhibition” value is -4.57% (inactive). In the case of `COc1ccc(Cl)cc1N(CC(=O)N/N=C/c1ccc(OCC(N)=O)cc1)S(C)(=O)=O`, the “activity change, negative = growth inhibition” value was -1.8% (inactive). On the same count and under the same terms, the figure for `COc1ccc2[nH]c(C(=O)N3CCN(C)CC3)c(C)c2c1` is 16.8% (inactive); for `O=C(NC(=S)Nc1ccccc1N1CCCCC1)c1ccc(F)cc1` it is -10.6% (inactive); for `COc1ccc(OCC(=O)Nc2ccc(NC(=O)c3ccco3)c(C)c2)cc1` it is -2.05% (inactive). `COc1ccc(Cl)cc1S(=O)(=O)N1CCN(CC(=O)C(C)(C)C)CC1`: the “activity change, negative = growth inhibition” value is -24.2% (inactive). As for `O=C(CN1CCC(O)(c2cccc(C(F)(F)F)c2)CC1)NCCc1ccccc1`, the “activity change, negative = growth inhibition” value is -7.6% (inactive). Turning to `COc1ccccc1N1CCN(CC(=O)NCCc2ccc(S(N)(=O)=O)cc2)CC1`, the “activity change, negative = growth inhibition” value is 3.09% (inactive).

Consider `O=C(NCc1ccc(Cl)c(Cl)c1)c1cccnc1`, for which the Potency entry was “inactive”. `COc1cccc(CNC(=O)C2CCCN(S(=O)(=O)N3CC(C)CC(C)C3)C2)c1` (stereo not given): the “activity change, negative = growth inhibition” value is -22.7% (inactive).

Turning to `COCC(=O)N=Nc1c(O)[nH]c2ccccc12`, the “activity change, negative = growth inhibition” value was -21.3% (inactive). The same measure, in the same setting: the figure for `CCC(C)NC(=O)C1c2ccccc2Oc2ccccc21` (stereo not given) is -14.2% (inactive); for `O=c1c2cc([N+](=O)[O-])ccc2nc2n1CCC2` it is 5.4% (inactive); for `O=C(COc1ccc(NC(=O)c2ccccc2[N+](=O)[O-])cc1)c1ccc(F)cc1` it is -2.89% (inactive). For the molecule `O=[N+]([O-])c1ccc(O)c(/C=N/Nc2ccccc2[N+](=O)[O-])c1`, the Potency was 3.26 µM (active). On to `O=C(COC(=O)c1ncc(Cl)c(Cl)c1Cl)NCc1ccccc1`, for which the “activity change, negative = growth inhibition” value is -15.5% (inactive).

Consider `CCOc1ccc(CNC(=O)Cn2cc3c(n2)-c2c(oc(C(=O)N4CCCC4)c2C)CC3)cc1`, for which the Potency is 29.1 µM (active). Take `C[C@H](NC(=O)CC[C@H]1O[C@@H](n2ccc(=O)[nH]c2=O)[C@H](O)[C@@H]1O)c1cccc2ccccc12`: the “activity change, negative = growth inhibition” value is 1.92% (inactive). For `S=C(Nc1ccc(Br)cc1)NC1CCN(Cc2ccccc2)CC1`, the Potency was 16.4 µM (active). In the case of `c1ccc(-c2cc(-c3ccccc3)[nH]n2)cc1`, the “activity change, negative = growth inhibition” value is -3.11% (inactive).

`COc1ccc2[nH]c(=O)c(CNc3ccc(C)c(C)c3)cc2c1`: the Potency is 4.11 µM (active). `O=Cc1c(N2CCN(c3cccc(Cl)c3)CC2)nc2ccccn2c1=O`: the “activity change, negative = growth inhibition” value was -27.9% (inactive). As for `O=C(CCc1ccccc1)NCc1cccnc1`, the “activity change, negative = growth inhibition” value was 3.47% (inactive). Consider `Cc1ccc(O)c(-c2cc(C(=O)NCc3ccccc3)[nH]n2)c1`, for which the “activity change, negative = growth inhibition” value is 0.134% (inactive). As to `CC(C)CC1(C)NC(=O)N(CC(=O)Nc2ccc3c(c2)OCCO3)C1=O` (stereo not given), the “activity change, negative = growth inhibition” value is 7.31% (inactive).

As for `COc1cc(CCC(=O)N2CCN(c3ccccc3Cl)CC2)cc(OC)c1OC`, the Potency is 11.6 µM (active). Consider `O=C(Nc1nc(-c2ccc3c(c2)OCO3)cs1)c1ccncc1`, for which the Potency was 14.6 µM (active).
